Compounds with a hit are over-represented: about 11% of the library has one in this group of screens.
hNpr1 antagonist: antagonists of human natriuretic peptide receptor Npr1; Potency, µM (highest dose often 46.3 µM), usual class: inhibitors; 76,000 tested, 1.6% active; AID 1347048; P16066; HEK293 hNpr1 GloSensor cGMP, ANP-stimulated luminescence; calls by dose curve; further: nearly all actives have a fitted effect of over 60% in size
Target sequence (P16066 whole entry, looked up): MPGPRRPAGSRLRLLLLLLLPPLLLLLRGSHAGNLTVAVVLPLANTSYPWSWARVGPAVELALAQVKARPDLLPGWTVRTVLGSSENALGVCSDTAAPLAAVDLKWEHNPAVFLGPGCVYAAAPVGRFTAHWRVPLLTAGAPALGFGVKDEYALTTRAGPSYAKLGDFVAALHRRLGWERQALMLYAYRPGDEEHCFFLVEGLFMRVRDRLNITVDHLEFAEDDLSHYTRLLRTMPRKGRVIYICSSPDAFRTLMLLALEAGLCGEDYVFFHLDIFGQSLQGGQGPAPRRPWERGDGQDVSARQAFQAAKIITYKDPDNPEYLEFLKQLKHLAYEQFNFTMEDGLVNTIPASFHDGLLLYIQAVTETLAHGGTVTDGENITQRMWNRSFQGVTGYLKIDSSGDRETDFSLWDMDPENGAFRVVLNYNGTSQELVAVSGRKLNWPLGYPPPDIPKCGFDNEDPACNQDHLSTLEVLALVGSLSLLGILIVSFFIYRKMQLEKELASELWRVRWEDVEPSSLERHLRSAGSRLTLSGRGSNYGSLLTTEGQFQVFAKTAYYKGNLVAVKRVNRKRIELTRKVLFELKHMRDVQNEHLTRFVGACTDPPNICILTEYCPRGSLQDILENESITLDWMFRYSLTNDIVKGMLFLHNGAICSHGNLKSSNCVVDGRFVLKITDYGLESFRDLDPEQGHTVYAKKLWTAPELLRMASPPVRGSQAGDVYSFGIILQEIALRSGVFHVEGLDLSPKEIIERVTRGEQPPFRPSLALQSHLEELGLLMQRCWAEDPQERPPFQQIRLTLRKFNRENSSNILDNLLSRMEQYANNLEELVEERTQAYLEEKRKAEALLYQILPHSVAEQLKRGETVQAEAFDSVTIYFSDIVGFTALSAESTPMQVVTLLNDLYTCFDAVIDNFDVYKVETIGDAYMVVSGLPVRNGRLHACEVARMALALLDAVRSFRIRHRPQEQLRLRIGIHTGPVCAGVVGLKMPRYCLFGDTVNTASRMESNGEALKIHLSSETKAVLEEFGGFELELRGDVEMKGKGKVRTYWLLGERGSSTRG
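HEK293 cells stably expressing human Npr1 and cGMP GloSensor pGS-40F, loaded 2 h with 2% GloSensor reagent, given compound 30 min at room temperature. Luminescence read before and 20 min after 0.1 nM hNppA.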
FLuc inh-1: blocks purified firefly luciferase enzyme activity | P08659 | purified P. pyralis luciferase, luminescence, biochemical | Potency, µM (doses to about 115 µM), usual class: inhibitors | 76,000 tested, 2.5% active; further: nearly all actives have a fitted effect of over 65% in size
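Luminescence read by CCD imaging after purified firefly luciferase (10nM final) was added to substrate buffer holding 10uM D-luciferin and 10uM ATP, pH 7.5, pre-dosed with compound.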
HEK cytotox: kills HEK 293 cells; 94,000 tested, 6.6% active; HEK 293 viability, ATP luminescence (CellTiter-Glo), 48-72 h; Potency, µM (doses to about 115 µM), most hits filed as inhibitors; further: nearly all actives have a fitted effect of over 60% in size
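CellTiter-Glo luminescence (cellular ATP) was read after 48 or 72 hr of compound exposure at 37 degree Celsius. Cells were HEK 293 plated at 250 cells/well.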
3T3 cytotox: cytotoxic compounds in NIH 3T3 cells; NIH 3T3 viability, CellTiter-Glo ATP luminescence, 48-72 h; Potency, µM (doses to about 96.7 µM), actives largely listed as inhibitors; 94,000 tested, 4.3% active; AID 1345082; further: nearly all actives have a fitted effect of over 55% in size
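Mouse fibroblast NIH 3T3 cells, 400 per well, received compound via pintool and were incubated for 48 or 72 hr prior to CellTiter-Glo ATP luminescence measurement.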
FLuc SDR -ATP: stabilizes firefly luciferase without ATP. shares compounds with FLuc inh-1. Purified FLuc-C-HiBiT, Nano-Glo HiBiT luminescence, no ATP. Potency, µM (top dose mostly 32.7 µM), hits mostly activators. 1,300 tested, 7.8% active. AID 1963318; further: nearly all actives have a fitted effect of over 55% in size
FLuc SDR ATP: binders stabilizing firefly luciferase, plus ATP. Potency, µM (highest dose often 32.7 µM), most hits filed as activators. shares compounds with FLuc inh-1. 1,300 tested, 8.7% active. AID 1963319. purified FLuc-C-HiBiT + ATP, HiBiT complementation luminescence;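 further: signal reports ligand binding via conformational change of the enzyme rather than luciferase catalysis; nearly all actives have a fitted effect of over 55% in size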
FLuc inh-2: inhibitors of firefly luciferase enzymatic activity | Potency, µM (top dose mostly 32.7 µM), usual class: inhibitors | shares compounds with FLuc inh-1 | 1,300 tested, 42% active | purified FLuc-C-HiBiT enzyme, luciferin luminescence; further: nearly all actives have a fitted effect of over 70% in size
A number is an active result; - = inactive; ? = inconclusive; . = no result given. Unless noted, the call rests on the fitted dose curve; in most records, active means well fitted curve in the direction sought with a large enough effect; inconclusive means small, poorly fitted or top-dose-only effect, or another doubt; inactive means no such curve, though single readings can be large; an effect the other way counts as inactive or inconclusive.

SMILES | hNpr1 antagonist | FLuc inh-1 | HEK cytotox | 3T3 cytotox | FLuc SDR -ATP | FLuc SDR ATP | FLuc inh-2
CSc1ccc(/C=C/c2nc3ccccc3n2S(=O)(=O)c2ccc(Br)cc2)cc1 | . | . | . | . | 7.85µM | ? | 0.7µM
Cc1cccc(-c2nnc(SCCC(=O)O)o2)c1 | . | . | . | . | - | ? | 4.95µM
CC(C)CNC(=O)CN1CCOc2c(O)cc(-c3cccc(Cl)c3)cc2C1 | - | - | ? | ? | . | . | .
O=C(c1ccccn1)N1CCN(Cc2ccccc2-c2ccccc2F)CC1 | . | . | - | - | . | . | .
O=C(NC1CCN(Cc2cccc(-c3cccs3)c2)CC1)C1CCCC1 | . | . | - | - | . | . | .
COCCCn1c(C)cc(C(=O)NCC(=O)N2CCCCCNC(=O)CC2c2ccccc2)c1C (stereo unspecified) | - | - | - | - | . | . | .
CC(CCc1ccc(O)cc1)N1CCOc2c(O)cc(-c3nc4ccccc4s3)cc2C1 (stereo unspecified) | . | . | . | . | - | - | -
CC(=O)NCCc1ncc(C)n1C1CCCCCCC1 | - | - | ? | ? | . | . | .
COCc1ccccc1-c1nccc2c(=O)cc(-c3cnn(C)c3)oc12 | - | - | - | ? | . | . | .
Cc1ncccc1C(=O)N1CCC(Oc2ccc(-c3noc(-c4ccccc4)n3)cc2)C1 (stereo unspecified) | 11.2µM | 7.08µM | ? | ? | - | - | ?
COc1ccccc1-c1noc(-c2ccc(N3CCN(C)CC3)c([N+](=O)[O-])c2)n1 | . | . | . | . | ? | ? | 4.95µM
CCc1ccc(CN2CCCC3(Cc4ccccc4CNC3=O)C2)s1 (stereo unspecified) | . | . | ? | - | . | . | .
COc1ccc(NC(=O)Nc2cccc(-c3ccc(N4CCOCC4)nn3)c2)cc1F | 10µM | 0.398µM | ? | - | ? | ? | 0.881µM
NC(=O)c1cccc(-c2cc3c(cn2)CN(Cc2ccncc2)CCN3)c1 | - | ? | - | ? | . | . | .
COc1ccc(C(=O)N2CCc3nc(N)nc(N4CCCC4)c3CC2)o1 | - | - | - | - | . | . | .
COc1ccc(NC(=O)Nc2ccc(C)n(CC(=O)N3CCCCCC3)c2=O)cc1 | - | 8.91µM | - | - | ? | ? | 9.89µM
CNC(=O)c1cccc2c1CCN2C(=O)Nc1ccc(C)cc1 | 6.31µM | 0.398µM | - | ? | 11.1µM | 0.442µM | 0.351µM
O=C(O)c1cccc2c1CCN2C(=O)c1ccc(F)cc1 | ? | 1.3µM | - | ? | - | 1.2µM | 1.8µM
CCOC(=O)[C@@H]1[C@@H](O)C(=O)N(C)C12CCN(C(=O)OCC)CC2 | . | . | ? | - | . | . | .
CCOc1cccc2cc(-c3nc4ccc(C(=O)O)cc4[nH]3)c(=O)oc12 | . | . | . | . | ? | 0.157µM | 0.157µM
Nc1nc2c([nH]c(=O)n2C2OC(CO)C(O)C2O)c(=O)[nH]1 (stereo unspecified) | . | . | . | . | - | - | -
CSCC(=O)Nc1nc2c(s1)C[C@]1(C)CC[C@@H]3[C@H](OC(=O)[C@H]3C)[C@H]1[C@@H]2C | 7.1µM | 0.89µM | 35µM | 100µM | ? | ? | 4.5µM
COc1ccc(-c2noc([C@@H]3CCCN3C(=O)Cc3ccccc3Cl)n2)cc1OC | - | - | ? | ? | . | . | .
COc1cc2nc(C)n(CC(=O)NC3CCCc4c3[nH]c3ccccc43)c(=O)c2cc1OC (stereo unspecified) | - | - | ? | ? | . | . | .
CN1CCC(N(C)C(=O)CC2CCCN(c3cnn(C)c(=O)c3)C2)CC1 (stereo unspecified) | . | . | - | - | . | . | .
SMILES | hNpr1 antagonist | FLuc inh-1 | HEK cytotox | 3T3 cytotox | FLuc SDR -ATP | FLuc SDR ATP | FLuc inh-2
O=C(c1cc(-c2ccc(F)cc2)nc2ccccc12)N1CCC(c2nc(C3CCOCC3)no2)C1 (stereo unspecified) | - | 10µM | ? | ? | ? | - | ?
COc1ccc(OC)c(-c2cnc3[nH]cc(CC(N)=O)c3c2)c1 | ? | - | - | ? | . | . | .
COCCNC(=O)[C@@H](C)C1CC[C@@]2(C)Cc3sc(CSc4ccccc4)nc3[C@@H](C)[C@@H]2[C@H]1O (stereo partly specified) | 11µM | 7.1µM | ? | ? | - | ? | ?
N#Cc1ccc(C(=O)N2CCC(Cc3nc(-c4ccncc4)n[nH]3)C2)cc1 (stereo unspecified) | - | - | - | - | . | . | .
Cc1csc(NC(=O)c2nc3c(o2)CCN(Cc2cccc(F)c2)CC3)n1 | - | 2.82µM | 50.1µM | ? | - | ? | 14.3µM
COc1ccc(-c2cc(N3CCCC(NC(=O)c4ccc5c(c4)OCO5)C3)n[nH]2)cc1 (stereo unspecified) | - | 11µM | ? | ? | - | - | ?
CCOCCn1c(=O)[nH]c2cc(C(=O)NCc3ccc(F)c(F)c3)ccc21 | - | - | - | - | . | . | .
CCSc1ccccc1C(=O)Nc1ccc(-c2nc3ccccc3s2)c(O)c1 | . | . | . | . | - | - | -
O=C(NCCCc1ccccc1F)[C@H]1CCC[C@@H](O)C1 | - | - | - | - | . | . | .
c1ccc2sc(-c3cc4c(c(OC5CCOC5)c3)OCCN(Cc3cccn3-c3nccs3)C4)nc2c1 (stereo unspecified) | . | . | . | . | - | - | -
Cc1ccc(-c2cc3c(=O)n(CCNC(=O)C4CCCCC4)ccn3n2)c(C)c1 | ? | 2µM | ? | ? | ? | ? | 2.5µM
CCOC(=O)N1CCc2c(sc(NCc3sccc3C)c2C(=O)Nc2ccc(OC)cc2OC)C1 | . | . | . | . | - | ? | 4.95µM
COc1ccc(-c2cc3c(=O)n(CCNC(=O)Cc4cccs4)ccn3n2)cc1 | - | 8.91µM | ? | ? | ? | ? | ?
Cc1nn(-c2ccccn2)c(C)c1[C@@H]1C=C[C@@H](NC(=O)CCC(=O)O)C1 | - | - | - | - | . | . | .
O=C(c1ccc(C(F)(F)F)cc1)N1CCCC2(CNc3ncccc3[S+](=O)([O-])N2)C1 (stereo unspecified) | . | . | - | - | . | . | .
CN1CCOc2nc(-c3ccc(Oc4ccccc4)cc3)ncc2C1=O | 25.1µM | 4.47µM | ? | ? | - | - | ?
COCC(=O)N[C@@H]1CN(Cc2ccc(F)cc2Cl)C[C@H]1CO | - | - | - | - | . | . | .
COc1ccc(-c2cc(N3CCCC(NC(=O)c4c[nH]c5ccccc45)C3)n[nH]2)cc1 (stereo unspecified) | - | 10µM | ? | ? | - | - | ?
CN(Cc1cnccn1)C(=O)c1csc2nc(-c3cccc(C(F)(F)F)c3)cn12 | - | ? | ? | ? | . | . | .
Nc1nc2c([nH]c(=O)n2[C@H]2C[C@H](O)[C@@H](CO)O2)c(=O)[nH]1 | . | . | . | . | - | - | -
O=C(Cn1nc2n(c1=O)CCCC2)Nc1ccc2c(c1)OCO2 | - | ? | - | - | . | . | .

Source: PubChem BioAssay
